An excerpt weighted towards active compounds, which were near 3.1% of everything screened.
eLon inh = inhibits E. coli Lon protease. 360,000 compounds, 0.42% hits. P0A9M0. purified E. coli Lon protease, fluorescence polarization. inhibition, % at 7.94 µM; in the data active = inhibition above about 13%, passing the limit was not always enough;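 also: 0% = enzyme with probe and DMSO and 100% = no enzyme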
PAFAH1B2 FP inh = PAFAH1B2 (human) inhibition | inhibition, % at 3.39 µM | P68402 | recombinant PAFAH1B2, FP-rhodamine activity probe, fluorescence polarization | AID 492953 | 340,000 compounds, 1.2% hits;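 active = inhibition above the mean of all tested compounds plus 3 SD, cut at about 24% in these data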;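 also: 0% = enzyme with DMSO and 100% = wells lacking PAFAH1B2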
PAFAH1B3 FP inh = blocks human PAF acetylhydrolase 1B catalytic subunit 3. Q15102. recombinant PAFAH1B3, FP-rhodamine probe, fluorescence polarization. inhibition, % at 3.39 µM. 340,000 compounds, 0.28% hits. AID 492972;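 active = inhibition above the screen-wide average of all tested compounds plus 3 SD, cut at about 25% in these data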;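 also: 0% = enzyme with DMSO only and 100% = wells lacking PAFAH1B3 protein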
PAFAH2 FP inh = inhibitors of human PAFAH2; AID 492956; 340,000 compounds, 0.99% hits; Q99487; recombinant PAFAH2, FP-rhodamine activity probe, fluorescence polarization; inhibition, % at 3.39 µM;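 active = inhibition above the mean over all tested compounds plus 3 SD, cut at about 30% in these data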;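 also: inhibitors block probe labeling of enzyme so polarization drops; 0% = enzyme with DMSO and 100% = wells lacking PAFAH2 protein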
Rin1 Abl inh = inhibitors of human Rin1-Abl protein interaction | P00519+Q13671 | TR-FRET Rin1/Abl binding, biochemical | inhibition, % at 7.35 µM | 360,000 compounds, 0.4% hits | AID 588664; in the data active = inhibition above about 5%, passing the limit was not always enough
pPAFAH FP inh = pPAFAH (human) enzyme inhibition | Q13093 | recombinant pPAFAH, FP-rhodamine probe fluorescence polarization | inhibition, % at 3.39 µM | 330,000 compounds, 1.5% hits | AID 463082;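 active = inhibition above the mean inhibition across the screen plus 3 SD, cut at about 25% in these data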;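 also: inhibitors block binding of the rhodamine activity-based probe so polarization drops; 0% = enzyme with DMSO and 100% = wells lacking pPAFAH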
* = called active by the depositor.

What do the screens show for `COc1ccccc1Nc1nc(-c2sc(N)nc2C)cs1`?
eLon inh: -31.2; PAFAH1B2 FP inh: 6.9; PAFAH1B3 FP inh: 16.1; PAFAH2 FP inh: 13.2; Rin1 Abl inh: -3.1; pPAFAH FP inh: 26.5*

What do the screens show for `CCCCOC(=O)c1ccc(NS(=O)(=O)c2cc(-c3nnnn3CC)ccc2OC)cc1`?
eLon inh: 0.6; PAFAH1B2 FP inh: 5.9; PAFAH1B3 FP inh: 9.0; PAFAH2 FP inh: -0.1; Rin1 Abl inh: 1.8; pPAFAH FP inh: 28.4*

Results for CNC(=O)c1cc(S(=O)(=O)Nc2ccc(C)cc2C)ccc1C ?
eLon inh: -5.3; PAFAH1B2 FP inh: -2.9; PAFAH1B3 FP inh: 2.9; PAFAH2 FP inh: -0.4; Rin1 Abl inh: 3.7; pPAFAH FP inh: 29.9*

What do the screens show for `CCOc1ccc2[nH]c(=O)c(CN(Cc3nnnn3Cc3ccco3)C3CCCCC3)cc2c1`?
eLon inh: -2.2; PAFAH1B2 FP inh: 2.0; PAFAH1B3 FP inh: 7.8; PAFAH2 FP inh: 8.1; Rin1 Abl inh: -2.5; pPAFAH FP inh: 1.2

What do the screens show for `COCCn1c(-c2ccc(OC)cc2)nc2ccccc21`?
eLon inh: -2.3; PAFAH1B2 FP inh: -0.3; PAFAH1B3 FP inh: 0.8; PAFAH2 FP inh: -9.6; Rin1 Abl inh: 3.1; pPAFAH FP inh: 5.5

Results for O=C(CCCC(=O)c1ccc(O)cc1)c1ccc(O)cc1 ?
eLon inh: -6.5; PAFAH1B2 FP inh: 5.6; PAFAH1B3 FP inh: 6.5; PAFAH2 FP inh: -4.2; Rin1 Abl inh: 1.4; pPAFAH FP inh: 1.4

What do the screens show for `O=c1[nH]nc(SCc2cc(Cl)ccc2Cl)c(=O)[nH]1`?
eLon inh: 6.0; PAFAH1B2 FP inh: 28.6*; PAFAH1B3 FP inh: 4.0; PAFAH2 FP inh: 1.4; Rin1 Abl inh: 1.3; pPAFAH FP inh: 0.1

Results for O=C(COC(=O)c1ccc(Br)c(S(=O)(=O)N2CCOCC2)c1)NCCc1ccccc1 ?
eLon inh: -0.3; PAFAH1B2 FP inh: 0.9; PAFAH1B3 FP inh: 5.9; PAFAH2 FP inh: 11.5; Rin1 Abl inh: 2.0; pPAFAH FP inh: 1.3

Results for C=CCSc1nc(=O)n2ccc(C)cc2n1 ?
eLon inh: -8.2; PAFAH1B2 FP inh: -2.8; PAFAH1B3 FP inh: 3.0; PAFAH2 FP inh: 14.6; Rin1 Abl inh: -2.4; pPAFAH FP inh: 26.7*

What do the screens show for `COc1ccc(C(CNC(=O)c2ccc(NS(=O)(=O)c3ccc(F)c(C)c3)cc2)N2CCCC2)cc1` (stereo unspecified)?
eLon inh: -3.3; PAFAH1B2 FP inh: 5.8; PAFAH1B3 FP inh: 3.9; PAFAH2 FP inh: 0.5; Rin1 Abl inh: 2.1

How did S=C(NCCc1ccc(Cl)cc1)NC1CCCC1 do in these assays?
eLon inh: -2.4; PAFAH1B2 FP inh: 26.6*; PAFAH1B3 FP inh: -0.5; PAFAH2 FP inh: -0.2; Rin1 Abl inh: -2.7; pPAFAH FP inh: 5.7

How did CCc1ccc([C@@H]2CC=C(C(=O)O)[C@H](c3ccc(C(C)(C)C)cc3)N2S(=O)(=O)c2ccc(C)cc2)cc1 do in these assays?
eLon inh: 1.9; PAFAH1B2 FP inh: 86.8*; PAFAH1B3 FP inh: 4.9; PAFAH2 FP inh: 9.5; Rin1 Abl inh: 2.0; pPAFAH FP inh: 18.4

How did Cc1nn(C)c(C)c1N1C(=O)c2cccc3c(Br)ccc(c23)C1=O do in these assays?
eLon inh: 6.2; PAFAH1B2 FP inh: 3.9; PAFAH1B3 FP inh: 2.6; PAFAH2 FP inh: 6.5; Rin1 Abl inh: -9.4; pPAFAH FP inh: 1.9

Results for N#C/C(=C/c1cc(Cl)c(O)c(Cl)c1)C(=O)N1CCCCC1 ?
eLon inh: -15.2; PAFAH1B2 FP inh: 7.1; PAFAH1B3 FP inh: 3.6; PAFAH2 FP inh: 9.5; Rin1 Abl inh: -2.0; pPAFAH FP inh: 5.9

Results for COc1cc(S(=O)(=O)n2ccc(C)n2)c(C)cc1C ?
eLon inh: 9.4; Rin1 Abl inh: 6.5

How did Cc1ccc(Nc2nc(N)nc(CSc3ncccn3)n2)cc1 do in these assays?
eLon inh: 0.9; PAFAH1B2 FP inh: 5.6; PAFAH1B3 FP inh: -3.5; PAFAH2 FP inh: 6.7; Rin1 Abl inh: -2.2; pPAFAH FP inh: 3.1

Results for CN(CC(=O)Nc1ccc(F)cc1)C(=O)c1cc(-c2ccco2)nc2ccccc12 ?
eLon inh: -36.6; PAFAH1B2 FP inh: 3.3; PAFAH1B3 FP inh: -3.2; PAFAH2 FP inh: 6.4; Rin1 Abl inh: 0.6; pPAFAH FP inh: 27.1*

What do the screens show for `O=C1ON=C(c2ccccc2)/C1=C/c1ccc(OS(=O)(=O)c2ccccc2)cc1`?
eLon inh: 9.4; PAFAH1B2 FP inh: 101.0*; PAFAH1B3 FP inh: 4.0; PAFAH2 FP inh: 23.8; Rin1 Abl inh: 2.9; pPAFAH FP inh: 13.7

Results for Cc1nc2ccc(NC(=S)NC3CCCCC3)cc2nc1C ?
eLon inh: -5.4; PAFAH1B2 FP inh: 5.3; PAFAH1B3 FP inh: 12.3; PAFAH2 FP inh: 3.4; Rin1 Abl inh: -1.2; pPAFAH FP inh: 6.4

What do the screens show for `Cc1ccc(NS(=O)(=O)c2ccc3[nH]c(=O)[nH]c3c2)c(C)c1`?
eLon inh: -6.2; PAFAH1B2 FP inh: -4.8; PAFAH1B3 FP inh: -1.7; PAFAH2 FP inh: -4.5; Rin1 Abl inh: 3.4; pPAFAH FP inh: 28.1*

How did O=C(c1cc([N+](=O)[O-])ccc1N1CCN(S(=O)(=O)c2ccc(Cl)c(Cl)c2)CC1)N1CCOCC1 do in these assays?
eLon inh: -0.7; PAFAH1B2 FP inh: 37.3*; PAFAH1B3 FP inh: -2.9; PAFAH2 FP inh: 5.1; Rin1 Abl inh: -4.6; pPAFAH FP inh: 1.0

What do the screens show for `CC(=O)OC[C@]12CC[C@H]3[C@@](C)(CC[C@H]4C(C)(C)CCC[C@]34C)[C@@H]1C[C@H](C1=CC(=O)O[C@@H]1OC(C)=O)O2`?
pPAFAH FP inh: 44.9*

What do the screens show for `CC(C)[C@H](N)c1nnc(SCc2ccc(Cl)cc2)o1`?
eLon inh: -11.2; PAFAH1B2 FP inh: 34.2*; PAFAH1B3 FP inh: 6.5; PAFAH2 FP inh: -6.3; Rin1 Abl inh: -1.0; pPAFAH FP inh: -1.3

How did CCCCCN(C(=O)CCC(=O)OCc1ccc(C(C)C)cc1)c1c(N)n(CCCC)c(=O)[nH]c1=O do in these assays?
eLon inh: -5.6; PAFAH1B2 FP inh: 3.0; PAFAH1B3 FP inh: 1.0; PAFAH2 FP inh: -1.9; Rin1 Abl inh: -1.2; pPAFAH FP inh: -1.8

How did Cc1ccc(NC(=O)COC(=O)CC2CCCC2)cc1Cl do in these assays?
eLon inh: -5.5; PAFAH1B2 FP inh: -3.6; PAFAH1B3 FP inh: 6.6; PAFAH2 FP inh: 67.6*; Rin1 Abl inh: -4.4; pPAFAH FP inh: 18.0

How did COc1ccc(S(=O)(=O)NCC(=O)N(CC(=O)NCC2CCCO2)Cc2ccc(F)cc2)cc1 (stereo unspecified) do in these assays?
eLon inh: 11.3; PAFAH1B2 FP inh: 0.6; PAFAH1B3 FP inh: 6.7; PAFAH2 FP inh: 8.9; Rin1 Abl inh: 0.6; pPAFAH FP inh: -2.9

Results for O=C(Cc1cccc(NC(=O)C2CCN(C(=O)C3CC3)CC2)c1)Nc1cccc(C(=O)N2CCOCC2)c1 ?
eLon inh: -4.9; PAFAH1B2 FP inh: 5.9; PAFAH1B3 FP inh: 9.7; PAFAH2 FP inh: 4.3; Rin1 Abl inh: 1.8

Results for O=C(COc1ccc(S(=O)(=O)Nc2ccccc2)cc1)NCc1cccnc1 ?
eLon inh: -15.8; PAFAH1B2 FP inh: -0.5; PAFAH1B3 FP inh: 8.3; PAFAH2 FP inh: 0.5; Rin1 Abl inh: 0.9; pPAFAH FP inh: 29.4*

How did COc1cc(/C=N/N=C2/NC(=O)C(CC(=O)O)S2)ccc1OCc1ccc(Cl)cc1 (stereo unspecified) do in these assays?
eLon inh: 6.5; PAFAH1B2 FP inh: 16.0; PAFAH1B3 FP inh: 6.2; PAFAH2 FP inh: 9.6; Rin1 Abl inh: -2.5; pPAFAH FP inh: 14.4

Bioassay records: PubChem, The Scripps Research Institute Molecular Screening Center
